Measurements from PubChem BioAssay (Tox21).
Records with an inconclusive call do not appear. Active and inactive are the calls of the source. Unless noted, calls come from the whole dose curve.

How the values were obtained:
[1] = target: Thyrotropin receptor (Homo sapiens) (UniProt P16473); test: qHTS assay to identify small molecule agonists of the thyroid stimulating hormone receptor (TSHR) signaling pathway (AID 1224843); note: nearly all actives have a fitted effect of over 45% in size
Procedure, shortened: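 Agonist activity read as cAMP rise via d2/cryptate HTRF competition, 1 h room-temperature detection, in HEK293 cells expressing TSHR. Fifteen-point titrations, each run in triplicate, with a 30 min room-temperature incubation beforehand.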

[2] = qHTS assay to identify small molecule agonists of the hypoxia (HIF-1) signaling pathway - cell viability counter screen (AID 1224844); note: nearly all actives have a fitted effect of over 50% in size
Procedure, shortened: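 HRE-bla ME-180; 0.5% dFBS; cpd 17 h, 37C, 5% CO2; CellTiter-Glo lum., 30 min RT, post-FRET read, same wells.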

[3] = qHTS assay to identify small molecule agonists of H2AX (AID 1224845; active = well fitted activation curve with a large enough effect in the signal ratio in the repeat runs, not every such curve was filed as active; the % refers to the signal ratio)
Procedure, shortened: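 Phospho-H2AX Ser139 measured by HTRF (ex 320 nm; em 665 and 620 nm) after 24 hr antibody incubation. Compounds, 15 concentrations, 0.76% DMSO, were applied to CHO-K1 cells for 3hr at 37C before lysis.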

[4] = qHTS assay to identify small molecule agonists of the hypoxia (HIF-1) signaling pathway (AID 1224846; active = well fitted activation curve with a large enough effect in the signal ratio in the repeat runs, not every such curve was filed as active; the % refers to the signal ratio)
Procedure, shortened: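 Reporter induction in HRE-bla ME-180 cells is taken as agonism: cells sit 5 hrs after plating, receive compounds or DMSO only, incubate 17 hrs at 37C under 5% CO2, and are loaded with CCF4-AM for beta-lactamase FRET measurement.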

[5] = qHTS assay to identify small molecule agonists of H2AX - cell viability counter screen (AID 1224847); note: top concentration of the series differs between compounds; nearly all actives have a fitted effect of over 30% in size
Procedure, shortened: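 Read-out: CellTiter-Glo luminescence, 30 min RT. Cells: wild-type CHO-K1, 1000/well, 10% FBS, plated overnight at 37C. Treatment: 15 concentrations, 3 hr, 37C, 0.76% DMSO.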

[6] = qHTS RealTime-Glo MT Cell Viability Assay in HEK293 cells - 32 hour (AID 1224868; active = well fitted curve in the direction sought with a large enough effect in the repeat runs; an effect the other way counts as inactive or inconclusive; note: top concentration of the series differs between compounds; nearly all actives have a fitted effect of over 50% in size)
Procedure, shortened: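 Assay medium contained NanoLuc luciferase plus cell-permeant prosubstrate, added with HEK293 cells at 600 cells/well. After 5 h at 37 C/5% CO2 compounds were added; plates stayed at 37 C for 40 h with serial luminescence reads.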

[7] = qHTS RealTime-Glo MT Cell Viability Assay in HepG2 cells - 24 hour (AID 1224867; active = well fitted curve in the direction sought with a large enough effect in the repeat runs; an effect the other way counts as inactive or inconclusive; note: nearly all actives have a fitted effect of over 50% in size)
Procedure, shortened: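 qHTS, HepG2, 600 cells/well, RealTime-Glo (NanoLuc + prosubstrate) added with cells; 5 h preincubation; DMSO compound addition; 37 C; luminescence at 0/8/16/24/32/40 h.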

[8] = A CellTox Green Cytotoxicity Assay to monitor cytotoxicity in HEK293 cells - 0 hour (AID 1224869; active = well fitted curve in the direction sought with a large enough effect in the repeat runs; an effect the other way counts as inactive or inconclusive; note: nearly all actives have a fitted effect of over 50% in size)
Procedure, shortened: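 Tox21 screen in HEK293: membrane-impermeant cyanine dye fluoresces on binding dead-cell DNA; compound pinned 5 h post-seeding, plates held at 37 C, signal read repeatedly through 40 h.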

[9] = qHTS assay to identify small molecule antagonists of the estrogen related receptor (ERR) signaling pathway from Tox21 library (AID 1224848; active = well fitted curve in the direction sought with a large enough effect in the repeat runs; an effect the other way counts as inactive or inconclusive; note: nearly all actives have a fitted effect of over 50% in size; note: potency is the fitted concentration of half-maximal effect)
Procedure, shortened: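 Luciferase luminescence (ONE-Glo, 30 min room temperature) was the read-out. Cells of the NTP-supplied ERR line, 2,000 per well, were given 6 h at 37 C before compound addition in DMSO and 18 h exposure at 37 C.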

[10] = qHTS assay to identify small molecule agonists of the estrogen related receptor (ERR) signaling pathway from Tox21 library (AID 1224849); conditions: ERR reporter cell line, ONE-Glo luciferase, 18 h; at 92.4 µM (top of the series) unless noted; note: nearly all actives have a fitted effect of over 15% in size
Procedure, shortened: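 Tox21 compounds tested for ERR agonism in an NTP reporter cell line: 18 h treatment at 37 C, then ONE-Glo luminescence.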
% is set by controls: 0 for no effect and ±100 for the full control effect.

Thyrotropin receptor (Homo sapiens), sequence (P16473 whole entry, looked up): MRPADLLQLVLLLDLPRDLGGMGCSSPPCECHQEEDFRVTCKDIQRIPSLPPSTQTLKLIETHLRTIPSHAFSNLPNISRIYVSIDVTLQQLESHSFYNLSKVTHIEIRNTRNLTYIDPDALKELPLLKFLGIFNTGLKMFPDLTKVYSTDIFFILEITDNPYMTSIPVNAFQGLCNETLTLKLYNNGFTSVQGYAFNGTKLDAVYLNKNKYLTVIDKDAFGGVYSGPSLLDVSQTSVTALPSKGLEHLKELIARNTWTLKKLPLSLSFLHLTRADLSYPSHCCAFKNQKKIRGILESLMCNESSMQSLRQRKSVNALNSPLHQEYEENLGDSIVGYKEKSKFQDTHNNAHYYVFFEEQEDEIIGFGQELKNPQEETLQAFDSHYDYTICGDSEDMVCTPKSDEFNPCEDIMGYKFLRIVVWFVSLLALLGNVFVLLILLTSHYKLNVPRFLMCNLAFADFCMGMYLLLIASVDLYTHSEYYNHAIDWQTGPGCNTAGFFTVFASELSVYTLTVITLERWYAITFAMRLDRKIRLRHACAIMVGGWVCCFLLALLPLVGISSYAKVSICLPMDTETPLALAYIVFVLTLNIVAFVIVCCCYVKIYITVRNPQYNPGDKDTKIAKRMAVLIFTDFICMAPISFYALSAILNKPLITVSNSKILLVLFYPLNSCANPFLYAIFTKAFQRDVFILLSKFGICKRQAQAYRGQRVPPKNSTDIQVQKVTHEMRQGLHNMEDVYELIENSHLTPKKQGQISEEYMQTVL

CCCCNc1ccccc1
inactive: outcome [1] | Potency [2] | outcome [3] | outcome [4] | Potency [5] | Potency [6]

C=CCSCC1Nc2cc(Cl)c(S(N)(=O)=O)cc2S(=O)(=O)N1 (stereo unspecified)
inactive: outcome [1] | Potency [2] | outcome [3] | outcome [4] | Potency [5] | outcome [7] | Potency [6] | Potency [8]

C#CC(C)(O)CC(C)C (stereo unspecified)
inactive: outcome [1] | Potency [2] | outcome [3] | outcome [4] | Potency [9] | activity change, positive = activation [10] 13.6% | outcome [7] | Potency [6] | Potency [8]

C=CCOCC(O)CS(=O)(=O)O (stereo unspecified)
inactive: outcome [1] | Potency [2] | outcome [3] | outcome [4] | Potency [5] | outcome [7] | Potency [6] | Potency [8]

Cc1onc(-c2ccccc2)c1-c1ccc(S(N)(=O)=O)cc1
inactive: outcome [1] | Potency [2] | outcome [3] | outcome [4] | activity change, positive = activation [10] -32.6% [at 42.5 µM] | outcome [7] | Potency [8]
active: Potency [9] 13.3 µM

CC(C)(C)N(CCO)CCO
inactive: outcome [1] | Potency [2] | outcome [3] | outcome [4] | Potency [5] | outcome [7] | Potency [6] | Potency [8]

CC(C)(C)CC(C)(C)N
inactive: outcome [1] | Potency [2] | outcome [3] | outcome [4] | Potency [5] | outcome [7] | Potency [6] | Potency [8]

CC(=O)NC(Cc1ccccc1)C(=O)O (stereo unspecified)
inactive: outcome [1] | Potency [2] | outcome [3] | outcome [4] | Potency [5] | outcome [7] | Potency [6] | Potency [8]

CCCc1ccc(N)cc1
inactive: outcome [1] | Potency [2] | outcome [3] | outcome [4] | Potency [5] | outcome [7] | Potency [6] | Potency [8]

CCC(C(=O)NC(N)=O)c1ccccc1 (stereo unspecified)
inactive: outcome [1] | Potency [2] | outcome [3] | outcome [4] | Potency [9] | activity change, positive = activation [10] -3.04% | outcome [7] | Potency [6] | Potency [8]

CC(C)CCCC(C)CCCC(C)CCCCC(C)CCCC(C)CCCC(C)C (stereo unspecified)
inactive: outcome [1] | Potency [2] | outcome [3] | outcome [4] | Potency [5] | Potency [6] | Potency [8]

CCOC(=O)Nc1ccc2c(c1)N(C(=O)CCN1CCOCC1)c1ccccc1S2
inactive: outcome [1] | Potency [2] | outcome [3] | outcome [4] | Potency [5] | outcome [7] | Potency [6] | Potency [8]

C=CCn1c(=O)n([C@@H]2O[C@H](CO)[C@@H](O)[C@H]2O)c2nc(N)[nH]c(=O)c21
inactive: outcome [1] | Potency [2] | outcome [3] | outcome [4] | Potency [5] | Potency [6] | Potency [8]

CC(C)[C@H](N)C(=O)OCCOCn1cnc2c(=O)[nH]c(N)nc21
inactive: outcome [1] | Potency [2] | outcome [3] | outcome [4] | Potency [5] | Potency [6] | Potency [8]

C=CCOc1nc(OCC=C)nc(OCC=C)n1
inactive: outcome [1] | Potency [2] | outcome [3] | outcome [4] | Potency [5] | Potency [6] | Potency [8]

C[N+](C)(C)CC[N+]1(C)Cc2c(Cl)c(Cl)c(Cl)c(Cl)c2C1
inactive: outcome [1] | Potency [2] | outcome [3] | outcome [4] | Potency [5] | Potency [6] | Potency [8]

NC(CS)C(=O)O (stereo unspecified)
inactive: outcome [1] | Potency [2] | outcome [3] | outcome [4] | Potency [5] | outcome [7] | Potency [6] | Potency [8]

NC(=S)Nc1cccc2ccccc12
inactive: activation [1] 1.3% [at 8.39 µM] | activity change, negative = cytotoxicity [2] -3.12% [at 6.97 µM] | activation (H2AX phosphorylation) [3] 4.19% [at 14 µM] | activation [4] 1.15% [at 7.01 µM] | activity change, negative = cytotoxicity [5] 1.9% [at 14 µM] | activity change, negative = cytotoxicity [7] 1.73% [at 6.97 µM] | activity change, negative = cytotoxic [6] 15.6% [at 6.97 µM] | cytotoxicity [8] 0.823% [at 6.97 µM]

FC(F)(F)C(F)(F)C(F)(F)C(F)(F)C(F)(F)C(F)(F)C(F)(F)C(F)(F)C(F)(F)C(F)(F)F
inactive: activation [1] 1.03% [at 8.39 µM] | activity change, negative = cytotoxicity [2] -0.544% [at 6.97 µM] | activation (H2AX phosphorylation) [3] -0.945% [at 14 µM] | activation [4] -1.11% [at 7.01 µM] | activity change, negative = cytotoxicity [5] 0.329% [at 14 µM] | activity change, negative = cytotoxicity [7] -0.167% [at 6.97 µM] | activity change, negative = cytotoxic [6] -3.25% [at 6.97 µM] | cytotoxicity [8] -6.11% [at 6.97 µM]

CC(C)COC(=O)c1ccccc1O
inactive: outcome [1] | Potency [2] | outcome [3] | outcome [4] | Potency [5] | outcome [7] | Potency [6] | Potency [8]

C#CC(O)CCCCC (stereo unspecified)
inactive: outcome [1] | Potency [2] | outcome [3] | outcome [4] | Potency [5] | Potency [6] | Potency [8]

Cc1nc(-c2ccc(OCC(C)C)c(C#N)c2)sc1C(=O)O
inactive: outcome [1] | Potency [2] | outcome [3] | outcome [4] | Potency [9] | outcome [7] | Potency [6] | Potency [8]
active: activity change, positive = activation [10] 18.5% [at 42.5 µM]

CCCCCCCCCCCCCCC
inactive: outcome [1] | Potency [2] | outcome [3] | outcome [4] | Potency [9] | activity change, positive = activation [10] 4.59% | outcome [7] | Potency [6] | Potency [8]

CCCCc1ccc(N)cc1
inactive: outcome [1] | Potency [2] | outcome [3] | outcome [4] | Potency [5] | outcome [7] | Potency [8]

CCCCCC[C@@H](CCC)C(=O)O
inactive: outcome [1] | Potency [2] | outcome [3] | outcome [4] | activity change, positive = activation [10] -23% [at 42.5 µM] | outcome [7] | Potency [6] | Potency [8]

CC(=O)c1ccc(C)cc1
inactive: outcome [1] | Potency [2] | outcome [3] | outcome [4] | Potency [5] | outcome [7] | Potency [6] | Potency [8]

CCCCCCCCCCCCCCCCCC(=O)OCCCCCCCCCCCCCC(C)C
inactive: outcome [1] | Potency [2] | outcome [3] | outcome [4] | Potency [5] | outcome [7] | Potency [6] | Potency [8]
